HSF1 activator = increases HSF-1 driven luciferase reporter signal; activation, % at 9 µM; NIH3T3-HGL HSF-1 luciferase reporter, MG132, 8 h; 100% = twice DMSO control signal; AID 504408; 300,000 tested, 1.7% active;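 active means mean replicate activation of at least 50% with a set share of replicates each reaching 50%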;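 further: 0% = median of the neutral control wells and 100% = twice that signal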
HSF1 inhib = HSF1 inhibition; NIH3T3-HGL HSE-luciferase, MG132-induced, luminescence 8 h; active compounds read low; activity change, negative = inhibition, % at 7.5 µM (by protocol); 300,000 tested, 0.77% active; AID 2098;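 active means more than half of replicate wells show activity change below -50%, luminescence cut by over half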;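 further: luciferase reports HSF-1 transcriptional activity via heat shock element; 0% = median of DMSO wells and -100% = zero luminescence signal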
NPR2 activator = GC-B (human) receptor activation; P20594; HEK293-GC-B cells, CNP EC30, cGMP TR-FRET; 0% at EC30 CNP, 100% saturating CNP; activation, % at 10 µM; 370,000 tested, 0.11% active;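 active means activation at 10 µM reaching about 35% in either raw or pattern-adjusted values, limit read from the data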
GC-A act = GC-A (human) enzyme activation; activation, % at 10 µM; P16066; HEK293 GC-A cells, cGMP TR-FRET, EC30 ANP; 0% at EC30 ANP, 100% saturating ANP; 370,000 tested, 0.14% active; in the data active means activation above about 40%
Target sequence (P16066 whole entry, looked up): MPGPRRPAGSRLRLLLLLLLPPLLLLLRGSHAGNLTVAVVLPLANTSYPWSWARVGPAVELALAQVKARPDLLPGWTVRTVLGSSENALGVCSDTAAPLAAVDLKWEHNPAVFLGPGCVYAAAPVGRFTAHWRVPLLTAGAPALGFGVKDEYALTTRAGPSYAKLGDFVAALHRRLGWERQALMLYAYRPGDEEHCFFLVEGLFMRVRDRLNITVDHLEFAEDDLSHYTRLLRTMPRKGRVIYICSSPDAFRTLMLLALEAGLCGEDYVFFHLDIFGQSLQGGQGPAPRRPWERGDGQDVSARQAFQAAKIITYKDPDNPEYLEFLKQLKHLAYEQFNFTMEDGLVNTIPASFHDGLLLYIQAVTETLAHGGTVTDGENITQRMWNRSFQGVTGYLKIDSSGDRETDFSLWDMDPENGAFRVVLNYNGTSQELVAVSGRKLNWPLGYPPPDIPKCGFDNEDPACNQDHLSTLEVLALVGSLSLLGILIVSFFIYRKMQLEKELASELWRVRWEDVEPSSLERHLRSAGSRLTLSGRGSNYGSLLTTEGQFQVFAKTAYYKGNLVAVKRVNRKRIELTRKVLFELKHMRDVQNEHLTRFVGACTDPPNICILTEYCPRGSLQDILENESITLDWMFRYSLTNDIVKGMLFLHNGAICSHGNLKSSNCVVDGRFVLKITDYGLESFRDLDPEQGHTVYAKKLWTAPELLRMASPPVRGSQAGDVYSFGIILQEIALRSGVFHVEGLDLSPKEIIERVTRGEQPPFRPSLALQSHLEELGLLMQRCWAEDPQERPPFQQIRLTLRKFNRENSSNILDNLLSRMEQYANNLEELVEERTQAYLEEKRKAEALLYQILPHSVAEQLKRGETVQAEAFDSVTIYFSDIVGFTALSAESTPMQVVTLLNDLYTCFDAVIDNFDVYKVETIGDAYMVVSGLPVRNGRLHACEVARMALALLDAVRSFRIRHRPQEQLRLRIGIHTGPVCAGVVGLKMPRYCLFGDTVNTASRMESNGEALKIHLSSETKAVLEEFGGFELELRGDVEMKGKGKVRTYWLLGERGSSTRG
aDG glyco up = increases alpha dystroglycan glycosylation. Pro5-aDG cells, alpha-DG glycosylation AlphaScreen (IIH6); 0% Pro5, 100% B10-LARGE cell signal. activation, % at 10 µM. 360,000 tested, 0.22% active;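 active means activation of at least 8% versus controls, or a plate z-score of at least 8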;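 further: Pro5 are CHO cells carrying HIG-tagged alpha-DG that lacks glycosylation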
DYRK1A inh = inhibitors of rat Dyrk1A kinase. Q63470. ADP-Glo luminescence, NFATc1 peptide. inhibition, % at 12.5 µM. 310,000 tested, 0.43% active; in the data active means inhibition above about 50%;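 further: plate controls were vehicle with enzyme for no effect and no enzyme for full effect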
Active calls of the source: *; ? = inconclusive; / = not tested or not shown. Rows were chosen to be rich in hits. Some 2.5% of all compounds tested hit in one or more screens of this group.

SMILES	HSF1 activator	HSF1 inhib	NPR2 activator	GC-A act	aDG glyco up	DYRK1A inh
Cc1ccc(CN2CCN(Cc3ccccn3)CC2CCO)cc1 (stereo unspecified)	8.0	-7.0	2.0	0.7	-0.2	7.2
Cc1c(Cl)cccc1NC(=O)Nc1cnccn1	-72.1	-64.2*	-0.4	-4.6	-0.2	-2.4
O=C(Cc1ccc(Cl)cc1)NC(=S)Nc1ccccc1N1CCOCC1	/	/	-4.6	-1.7	0.1	2.5
CC(C)NC(=O)c1ccc2c(c1)N(CC(=O)Nc1ccccc1F)C(=O)C(C)(C)O2	22.6	3.4	6.8	1.6	0.0	-5.4
COC(=O)Oc1ccc(/C=N/NC(=O)CSCc2ccccc2Br)cc1OC	7.7	-4.1	2.2	-1.9	3.4	1.5
CC1CCCCN1C(=O)C12CCC(C)(C(=O)C1)C2(C)C (stereo unspecified)	-5.8	-11.8	2.0	-0.4	-0.2	3.3
Cc1ccc(-c2[nH]ncc2/C=N/n2c(C)nc3ccccc3c2=O)cc1	-60.0	-51.6*	-2.2	-7.3	-0.1	12.6
Cc1nc2ccc(NC(=O)c3sccc3C)cc2s1	60.9*	29.7	-0.2	2.0	0.1	5.8
Cc1cc(C(=O)CSc2nc3ccccc3[nH]2)c(C)n1CC1CCCO1 (stereo unspecified)	-61.1	-53.9*	-3.5	-2.1	0.0	5.9
Cc1cccc(C)c1OCC(=O)Nc1cccc(S(=O)(=O)N2CCCCCC2)c1	/	/	3.9	-4.7	0.2	/
Cc1ccc(S(=O)(=O)c2nc(S(=O)(=O)c3ccc(C)cc3)c(N3CCN(CCO)CC3)s2)cc1	56.8*	9.6	1.0	2.6	-0.3	0.6
CC(C)CC(C(=O)Nc1cccc(O)c1)N1C(=O)c2ccccc2C1=O (stereo unspecified)	-67.4	-59.0*	0.8	-2.3	-0.2	-3.1
Cc1ccc(/C=C2\SC(=S)N(CCCC(=O)Nc3ccccn3)C2=O)cc1	-70.6	-66.6*	2.9	-5.2	0.1	-9.8
CCOC(=O)C1CCN(C(=O)c2ccc(OC3CCN(C(=O)CCOC)CC3)cc2)CC1	2.1	-3.4	-1.8	-2.5	0.0	0.0
CCN(CC)c1nc(C)nc2c1nnn2Cc1ccccc1	/	/	-0.4	4.4	/	/
COc1ccccc1-c1c(C#N)c(N)nc2c1CCc1ccccc1-2	59.7*	40.7	-1.6	0.9	2.7	1.0
CCn1nc([N+](=O)[O-])c(C(C#N)c2nc3cc(C(F)(F)F)ccc3s2)c(Cl)c1=O (stereo unspecified)	64.1*	56.5	4.6	1.2	-0.1	8.8
COC1=C/C(=C/c2c(N)n3c(nc2=O)sc2cc(S(C)(=O)=O)ccc23)C=CC1=O	11.5	10.8	-1.4	-5.1	-0.1	15.2
COc1cc(/C=c2\s/c(=C(/C#N)C(=O)N3CCCC3)n(-c3ccccc3)c2=O)ccc1O	/	/	8.7	3.1	-0.8	-3.8
O=C(/C=C/c1ccc2c(c1)OCO2)Nc1nc(-c2ccccc2)cs1	13.2	7.3	0.0	7.4	0.0	0.0
CCNC1(C(N)=O)CCN(Cc2ccccc2)CC1	/	/	-2.1	-1.1	0.0	-1.2
Cc1cc(C)c(S(=O)(=O)/N=C2/C=C(SCC(=O)O)C(=O)c3ccccc32)cc1C	/	/	/	/	12.0*	12.8
CCOC(=O)CNCCC(=O)c1ccc(Br)cc1	-0.4	-8.4	-8.8	48.9*	0.4	-0.1
Cc1nn2c(CN(C(=O)CN3CCOCC3)c3ccccc3)nnc2c2ccccc12	-63.1	-56.4*	0.3	1.3	-0.3	1.8
Nc1oc2ccccc2c(=O)c1C=O	0.4	-11.7	-1.2	-1.8	-0.2	6.2
SMILES	HSF1 activator	HSF1 inhib	NPR2 activator	GC-A act	aDG glyco up	DYRK1A inh
O=C(CCNS(=O)(=O)c1ccc(Cl)cc1)OCC(=O)c1ccc[nH]1	0.1	6.3	-3.6	-0.5	-0.1	-2.6
CN1C(C(=O)Nc2ccc(OC(F)(F)F)cc2)=CC(c2cccs2)=NS1(=O)=O	-80.4	-74.2*	-3.2	-1.4	0.0	7.4
COc1ccc(CNC(=O)c2ccc3ccccc3n2)cc1	21.6	9.5	1.1	6.1	-0.1	/
O=C(Cc1ccc2c(c1)OCCO2)N/N=C/c1ccco1	/	/	-0.2	2.2	-0.2	-2.5
COc1cc(-c2nnc(CSc3nnc(Nc4ccc(C(C)C)cc4)s3)o2)cc(OC)c1OC	55.6*	27.5	-11.6	-10.1	0.3	-3.0
CCCC(C)NC(=O)C1c2ccccc2Oc2ccccc21 (stereo unspecified)	-66.8	-61.3*	-4.0	-6.9	0.3	0.1
Cc1ccc2nc(-c3ccc(SCC(=O)O)nc3)[nH]c2c1	-21.1	-7.1	-6.1	0.2	0.0	36.9
COc1ccc(C(=O)COC(=O)c2cccnc2SC)cc1	67.8*	56.7	2.4	1.6	0.1	-6.2
O=S1(=O)c2c(F)cccc2OC(COCc2ccccc2)CN1C1CCCC1 (stereo unspecified)	/	/	1.5	4.2	1.1	-7.8
O=C(C#Cc1cccc([N+](=O)[O-])c1)c1ccccc1	96.7*	61.5	/	/	-0.3	-7.9
CCOc1ccc(/C=N/NC(=S)NC2CC3C=CC2C3)cc1 (stereo unspecified)	52.6*	35.1	-5.2	-0.9	0.4	2.1
CCCN(C(=O)CSc1nc(C2CC2)n(-c2ccccc2)n1)C1CCS(=O)(=O)C1 (stereo unspecified)	/	/	1.0	-1.0	0.1	-6.1
NS(=O)(=O)c1ccc(CNC(=S)Nc2ccc(F)c(Cl)c2)cc1	-10.7	-3.0	-2.9	2.2	0.2	-0.6
CNC(=O)c1ccsc1NC(=O)c1ccc(Cl)s1	-72.3	-66.2*	-5.3	-1.6	0.1	-2.8
COCC(=O)Nc1cc(C)cn(Cc2ccc(F)cc2)c1=O	-0.4	-4.2	3.1	3.0	-0.1	-7.4
Cc1cc(N2CCC(C)CC2)c(F)cc1[N+](=O)[O-]	9.3	-3.1	0.2	-1.8	0.0	-2.2
COc1ccc(C(=O)OCc2csc(C)n2)c(O)c1	64.8*	25.6	0.6	-6.9	-0.1	/
O=C(CCCCCN1C(=O)c2ccccc2C1=O)Nc1nccs1	/	/	-2.2	2.2	0.3	7.5
CC(=O)N(c1ccccc1)c1nc(/C=C/C(=O)O)cs1	?	33.7	1.1	-5.3	0.2	3.9
CC(C)c1ccc(-c2nnn(CCC#N)n2)cc1	10.4	7.1	0.7	-6.1	0.4	4.1
CCOC(=O)c1[nH]c(C)c(C(=O)NCCC2=CCCCC2)c1C	60.7*	35.6	5.6	-1.2	0.0	4.5
O=[N+]([O-])c1cccnc1NCCNc1ncc(C(F)(F)F)cc1Cl	84.7*	61.8	-0.6	-0.3	-0.1	3.2
CC(C)(C)NC(=O)COC(=O)c1ccccc1OCC(=O)Nc1ccc(Br)cc1	68.6*	39.5	11.0	12.2	0.2	-3.3
CCCOc1ccc2[nH]c(C(=O)N/N=C/c3cc(OC)c(OC)c(OC)c3)cc2c1	2.8	-0.2	-6.3	5.0	1.7	1.1

Screening results (PubChem)
